The values below come from PMC5540273 (PLoS ONE, 2017).
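Also: KINOMEscan kinase panel screen.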

The subject of one test is PLK1. As to conditions: concentration: 1 μM, replicates: in singlicate; n = 1.
On to `Fc1cccc(COc2ccc(Nc3ncnc4cc[nH]c34)cc2Cl)c1`, for which the “%Inh” value worked out at 23%.

On to `O=C(CCO)NCCn1ccc2ncnc(Nc3ccc(Oc4cccc(C(F)(F)F)c4)c(Cl)c3)c21`, for which the “%Inh” value is given as 0%.

`COc1cc2c(Nc3cccc(NC(=O)c4ccccc4)c3)ncnc2cc1OCCCN1CCOCC1` [GSK223810]: the “%Inh” value is reported as 0%.

As to `Cl.Cn1ccc(-c2cccc(Nc3ccnc4cc(-c5nccs5)ccc34)c2)n1` [GW525701], the “%Inh” value came to 0%.

With `Nc1n[nH]c2nnc(-c3ccccc3)cc12` [SB-517389], the “%Inh” value is 0%.

Consider `Fc1cccc(COc2ccc(Nc3ncnc4nn5ccccc5c34)cc2Cl)c1` [GW689066], for which the “%Inh” value is 0%.

For `CN1c2ccc(-c3ccc(C(=O)NCCO)cc3)cc2-c2[nH]ncc2S1(=O)=O`, the “%Inh” value was found to be 21%.

In the case of `Clc1cccc(-c2nc(Nc3ccncc3)c3ccccc3n2)c1` [GW873004], the “%Inh” value turned out to be 17%.

Take `COc1ccc(Nc2nccc(N3CCC(NC(=O)c4cccc(NC(C)=O)c4)C3)n2)cc1` (stereo not drawn) [GSK1379732]: the “%Inh” value was determined as 15%.

For the compound `COc1ccc(Nc2nccc(N3CCC(NC(=O)Nc4ccc5c(c4)OCO5)C3)n2)cc1` (stereo not drawn) [GSK1379745], the “%Inh” value came to 8%.

With `COC(=O)c1c(-c2ccccc2)c2cc(Cl)ccc2c(=O)n1Cc1ccc(S(C)(=O)=O)cc1`, the “%Inh” value came out at 0%.

Take `Cc1ccc(NC(=O)c2cccc(C#N)c2)cc1-c1ccc(C(=O)Nc2ccncc2)cc1` [GSK1398463]: the “%Inh” value came out at 0%.

Consider `O=C(c1ccc(-c2cc(-c3c[nH]nc3-c3ccccn3)ccn2)cc1)N1CCCC1` [GW792479], for which the “%Inh” value was determined as 0%.

`O=c1cc(N2CCOCC2)nc2n(Cc3cccc(Cl)c3)ccn12` [GSK2296823]: the “%Inh” value was 5%.

On to `Cn1cc(-c2ccc3c(c2)CCN3C(=O)Cc2cccc(C(F)(F)F)c2)c2c(N)ncnc21` [GSK2606414], for which the “%Inh” value is listed as 0%.

As for `CSc1ccc(NC2=C(c3ccccc3Cl)C(=O)NC2=O)cc1` [SB-342411], the “%Inh” value is on record as 8%.

For `FC(F)(F)c1cc(Nc2nccc(-c3c(-c4ccc(Cl)cc4)nn4ncccc34)n2)ccc1Cl` [GW829351], the “%Inh” value amounted to 0%.

For `Nc1nc(-c2ccc3c(N)n[nH]c3c2)cc(N2CCCCC2)n1` [GSK2228768], the “%Inh” value stood at 0%.

On to `Nc1nc(-c2cccnc2)c(-c2ccnc3ccccc23)s1` [GW684083], for which the “%Inh” value turned out to be 0%.

Turning to `O=C(Nc1ccccc1)Nc1ccc(Oc2ccc3nccn3n2)cc1`, the “%Inh” value is 3%.

With `O=C(Nc1ccccc1F)NC1CCN(c2ccnc(Nc3ccc(F)cc3)n2)C1` (stereo not drawn) [GSK1379722], the “%Inh” value is listed as 0%.

`CNc1nccc(-c2c(-c3ccc(F)cc3)ncn2CCCN2CCOCC2)n1` [SB-222516]: the “%Inh” value is 41%.

As for `CCn1c(-c2ccncc2)nc2cnccc21` [SB-735216], the “%Inh” value was 28%.

As to `Fc1cccc(COc2ccc(Nc3ncnc4sc(-c5ccc[nH]5)cc34)cc2Cl)c1` [GW707818], the “%Inh” value was found to be 0%.

Turning to `N#Cc1ccc(Oc2ccc(Nc3ncnc4cc[nH]c34)cc2Cl)cc1`, the “%Inh” value is listed as 4%.

As for `Cc1cc(N2CCC(NS(=O)(=O)c3ccc(F)cc3)CC2)nc(Nc2cccc(C#N)c2)n1.O=C(O)C(F)(F)F` [GSK1653537], the “%Inh” value was determined as 5%.

With `CC(C)(C)OC(=O)NC1CCCN(c2cc(-c3ccc4c(N)n[nH]c4c3)nc(N)n2)C1` (stereo not drawn) [GSK2286096], the “%Inh” value stood at 16%.

For the compound `Fc1ccc(-c2ncn(CCCNCc3ccccc3)c2-c2ccncc2)cc1`, the “%Inh” value was 0%.

`Cc1ccc(C)c(NC(=O)NCCNc2ccnc(Nc3ccc(F)cc3)n2)c1` [GSK1379878]: the “%Inh” value was determined as 4%.

For `CSc1nn2c(=O)cc(N3CCOCC3)nc2n1Cc1cccc(Cl)c1Cl` [GSK2347225], the “%Inh” value is on record as 55%.

Turning to `c1ccc(-c2ccc3c(-c4ccnc(Nc5ccc6c(c5)OCCO6)n4)cnn3n2)cc1` [GW818941], the “%Inh” value was found to be 9%.

With `CCc1nc(-c2cccc(N(C)S(=O)(=O)c3ccccc3)c2)c(-c2ccnc(Nc3ccc(N4CCN(C(C)=O)CC4)nc3)n2)s1` [GSK1645895], the “%Inh” value came out at 7%.

With `Cl.Cl.c1ccc(-c2cc3ccncc3cc2OC2CCNCC2)cc1` [GSK1122999], the “%Inh” value was 5%.

Regarding `CS(=O)(=O)CCNCc1nc(-c2ccc3ncnc(Nc4ccc(OCc5cccc(F)c5)c(Cl)c4)c3c2)cs1.Cl` [GW583340], the “%Inh” value was found to be 0%.

With `Cc1cccc(-c2nc(Nc3ccc4[nH]nnc4c3)c3ccccc3n2)n1` [GW867587], the “%Inh” value is 0%.

As for `Nc1nc(-c2ccccn2)c(-c2ccnc3ccccc23)s1` [GW548057], the “%Inh” value is recorded as 0%.

The test system of another test is PLK2. Particulars: concentration: 1 μM, replicates: in singlicate; n = 1.
On to `Fc1cccc(COc2ccc(Nc3ncnc4cc[nH]c34)cc2Cl)c1`, for which the “%Inh” value was found to be 23%.

Turning to `O=C(CCO)NCCn1ccc2ncnc(Nc3ccc(Oc4cccc(C(F)(F)F)c4)c(Cl)c3)c21`, the “%Inh” value turned out to be 0%.

Consider `COc1cc2c(Nc3cccc(NC(=O)c4ccccc4)c3)ncnc2cc1OCCCN1CCOCC1` [GSK223810], for which the “%Inh” value is 3%.

As for `Cl.Cn1ccc(-c2cccc(Nc3ccnc4cc(-c5nccs5)ccc34)c2)n1` [GW525701], the “%Inh” value is recorded as 0%.

`Nc1n[nH]c2nnc(-c3ccccc3)cc12` [SB-517389]: the “%Inh” value is 35%.

Turning to `Fc1cccc(COc2ccc(Nc3ncnc4nn5ccccc5c34)cc2Cl)c1` [GW689066], the “%Inh” value is listed as 0%.

For the compound `CN1c2ccc(-c3ccc(C(=O)NCCO)cc3)cc2-c2[nH]ncc2S1(=O)=O`, the “%Inh” value came to 17%.

In the case of `Clc1cccc(-c2nc(Nc3ccncc3)c3ccccc3n2)c1` [GW873004], the “%Inh” value was found to be 0%.

Consider `COc1ccc(Nc2nccc(N3CCC(NC(=O)c4cccc(NC(C)=O)c4)C3)n2)cc1` (stereo not drawn) [GSK1379732], for which the “%Inh” value was determined as 6%.

Consider `COc1ccc(Nc2nccc(N3CCC(NC(=O)Nc4ccc5c(c4)OCO5)C3)n2)cc1` (stereo not drawn) [GSK1379745], for which the “%Inh” value stood at 0%.

As to `COC(=O)c1c(-c2ccccc2)c2cc(Cl)ccc2c(=O)n1Cc1ccc(S(C)(=O)=O)cc1`, the “%Inh” value is reported as 6%.

As for `Cc1ccc(NC(=O)c2cccc(C#N)c2)cc1-c1ccc(C(=O)Nc2ccncc2)cc1` [GSK1398463], the “%Inh” value stood at 0%.

With `O=C(c1ccc(-c2cc(-c3c[nH]nc3-c3ccccn3)ccn2)cc1)N1CCCC1` [GW792479], the “%Inh” value is given as 0%.

With `O=c1cc(N2CCOCC2)nc2n(Cc3cccc(Cl)c3)ccn12` [GSK2296823], the “%Inh” value was 0%.

As for `Cn1cc(-c2ccc3c(c2)CCN3C(=O)Cc2cccc(C(F)(F)F)c2)c2c(N)ncnc21` [GSK2606414], the “%Inh” value is on record as 0%.

As to `CSc1ccc(NC2=C(c3ccccc3Cl)C(=O)NC2=O)cc1` [SB-342411], the “%Inh” value is recorded as 0%.

`FC(F)(F)c1cc(Nc2nccc(-c3c(-c4ccc(Cl)cc4)nn4ncccc34)n2)ccc1Cl` [GW829351]: the “%Inh” value is listed as 0%.

As for `Nc1nc(-c2ccc3c(N)n[nH]c3c2)cc(N2CCCCC2)n1` [GSK2228768], the “%Inh” value is 0%.

Regarding `Nc1nc(-c2cccnc2)c(-c2ccnc3ccccc23)s1` [GW684083], the “%Inh” value came out at 0%.

In the case of `O=C(Nc1ccccc1)Nc1ccc(Oc2ccc3nccn3n2)cc1`, the “%Inh” value is given as 0%.

On to `O=C(Nc1ccccc1F)NC1CCN(c2ccnc(Nc3ccc(F)cc3)n2)C1` (stereo not drawn) [GSK1379722], for which the “%Inh” value was 0%.

Take `CNc1nccc(-c2c(-c3ccc(F)cc3)ncn2CCCN2CCOCC2)n1` [SB-222516]: the “%Inh” value was 14%.

Take `CCn1c(-c2ccncc2)nc2cnccc21` [SB-735216]: the “%Inh” value was determined as 37%.

On to `Fc1cccc(COc2ccc(Nc3ncnc4sc(-c5ccc[nH]5)cc34)cc2Cl)c1` [GW707818], for which the “%Inh” value is 7%.

For the compound `N#Cc1ccc(Oc2ccc(Nc3ncnc4cc[nH]c34)cc2Cl)cc1`, the “%Inh” value is given as 5%.

In the case of `Cc1cc(N2CCC(NS(=O)(=O)c3ccc(F)cc3)CC2)nc(Nc2cccc(C#N)c2)n1.O=C(O)C(F)(F)F` [GSK1653537], the “%Inh” value was 0%.

On to `CC(C)(C)OC(=O)NC1CCCN(c2cc(-c3ccc4c(N)n[nH]c4c3)nc(N)n2)C1` (stereo not drawn) [GSK2286096], for which the “%Inh” value was found to be 0%.

Turning to `Fc1ccc(-c2ncn(CCCNCc3ccccc3)c2-c2ccncc2)cc1`, the “%Inh” value amounted to 5%.

`Cc1ccc(C)c(NC(=O)NCCNc2ccnc(Nc3ccc(F)cc3)n2)c1` [GSK1379878]: the “%Inh” value came out at 0%.

Consider `CSc1nn2c(=O)cc(N3CCOCC3)nc2n1Cc1cccc(Cl)c1Cl` [GSK2347225], for which the “%Inh” value was determined as 0%.

In the case of `c1ccc(-c2ccc3c(-c4ccnc(Nc5ccc6c(c5)OCCO6)n4)cnn3n2)cc1` [GW818941], the “%Inh” value stood at 0%.

As for `CCc1nc(-c2cccc(N(C)S(=O)(=O)c3ccccc3)c2)c(-c2ccnc(Nc3ccc(N4CCN(C(C)=O)CC4)nc3)n2)s1` [GSK1645895], the “%Inh” value worked out at 0%.

Take `Cl.Cl.c1ccc(-c2cc3ccncc3cc2OC2CCNCC2)cc1` [GSK1122999]: the “%Inh” value was 0%.

Regarding `CS(=O)(=O)CCNCc1nc(-c2ccc3ncnc(Nc4ccc(OCc5cccc(F)c5)c(Cl)c4)c3c2)cs1.Cl` [GW583340], the “%Inh” value is reported as 0%.

With `Cc1cccc(-c2nc(Nc3ccc4[nH]nnc4c3)c3ccccc3n2)n1` [GW867587], the “%Inh” value is recorded as 0%.

For the compound `Nc1nc(-c2ccccn2)c(-c2ccnc3ccccc23)s1` [GW548057], the “%Inh” value is recorded as 0%.
